# PubChem BioAssay
# Several values for one entry are separate records, joined by “and”; a condition that tells them apart may be missing. Equal values may be shown once. Activity calls are given as the source filed them. Unless noted, the rule behind the calls is not given here.
# Experiments:
# [1] = resazurin metabolic signal in HepG2 cells – cell-based, resazurin fluorescence, 24 h, PK04 Diversity Set, profiling panel (AID 1172); details: HepG2 viability, higher = more signal
# [2] = budding yeast growth changes without added modifier – OD600, strain BY4716, 24 h, basal condition, primary screen (AID 1173); details: S. cerevisiae BY4716 growth, OD600, 24 h; higher = more signal, called active from +8 up or from −8 down
# [3] = viability profiling in MM1S myeloma cells – cell-based, resazurin fluorescence, basal, 24 h, PK04 Diversity Set, profiling panel (AID 1174); details: higher = more signal, called active from +8 up or from −8 down;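 note: MM1S multiple myeloma cell line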
# [4] = target: Dihydroorotate dehydrogenase (quinone), mitochondrial (Plasmodium falciparum (isolate 3D7)) (UniProt Q08210); assay: inhibition of P. falciparum DHODH – biochemical, C-terminal His tag, absorbance 600 nm, primary screen (AID 1175); details: PfDHODH enzyme, DCIP absorbance 600 nm; higher = more signal, called active from +8 up or from −8 down;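 note: recombinant parasite enzyme with a five histidine tag at its C terminus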
# Sequence of Dihydroorotate dehydrogenase (quinone), mitochondrial (Plasmodium falciparum (isolate 3D7)) (Q08210 whole entry, looked up): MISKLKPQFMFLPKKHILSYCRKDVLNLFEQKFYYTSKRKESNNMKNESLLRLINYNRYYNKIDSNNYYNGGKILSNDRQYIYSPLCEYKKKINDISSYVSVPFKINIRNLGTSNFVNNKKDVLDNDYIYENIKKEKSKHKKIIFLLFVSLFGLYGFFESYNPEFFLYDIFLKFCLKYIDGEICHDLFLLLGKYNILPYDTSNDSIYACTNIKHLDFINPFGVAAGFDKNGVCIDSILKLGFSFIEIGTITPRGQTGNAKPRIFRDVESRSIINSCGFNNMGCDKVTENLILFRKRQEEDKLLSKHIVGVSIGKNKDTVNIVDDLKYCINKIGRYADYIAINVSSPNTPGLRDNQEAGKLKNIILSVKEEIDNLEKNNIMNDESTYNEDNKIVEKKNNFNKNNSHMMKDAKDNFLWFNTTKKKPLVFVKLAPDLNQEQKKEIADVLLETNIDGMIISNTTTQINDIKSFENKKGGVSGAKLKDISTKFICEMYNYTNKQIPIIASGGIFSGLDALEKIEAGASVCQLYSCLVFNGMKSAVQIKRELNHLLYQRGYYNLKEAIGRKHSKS
# [5] = inhibition of PAO1 biofilm formation – strain PAO1, LB-PBS medium, absorbance 600 nm, primary screen (AID 1176); details: P. aeruginosa PAO1 growth/biofilm, A600, 12 h; higher = more signal
# [6] = growth modulation of vineyard yeast isolate – strain RM11-1a, OD600, basal, 24 h, primary screen (AID 1177);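 note: cultures grown under basal conditions with no added stressor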; details: S. cerevisiae RM11-1a growth, OD600, 24 h; higher = more signal, called active from +8 up or from −8 down
# [7] = growth of efflux-deficient E. coli DRC39 – strain DRC39, OD650, 24 h, E. coli filamentation inducers, primary screen (AID 1178);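 note: growth measured as culture turbidity by optical density at 650 nm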; details: E. coli DRC39 acrAB, higher = more signal, called active from +8 up or from −8 down
# [8] = growth of efflux-deficient E. coli DRC39 – strain DRC39, OD650, 48 h, E. coli filamentation inducers, primary screen (AID 1179);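 note: screen aims at cell division blockers that make cells filament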; details: E. coli DRC39 delta-acrAB growth, higher = more signal, called active from +8 up or from −8 down
# [9] = viability profiling in RPMI8226 myeloma cells – cell-based, resazurin fluorescence, basal, 24 h, PK04 Diversity Set, profiling panel (AID 1180); details: higher = more signal;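 note: RPMI8826 multiple myeloma cell line at 5000 cells per well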
# [10] = target: E3 ubiquitin-protein ligase XIAP (Homo sapiens) (UniProt P98170); assay: small molecules binding XIAP protein – biophysical, small-molecule microarray, fluorescence 635 nm, primary screen (AID 1181); details: higher = more signal;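 note: score merges 667 nm emission and signal to noise over triplicate slides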
# Sequence of E3 ubiquitin-protein ligase XIAP (Homo sapiens) (P98170 whole entry, looked up, the tested form may be a part): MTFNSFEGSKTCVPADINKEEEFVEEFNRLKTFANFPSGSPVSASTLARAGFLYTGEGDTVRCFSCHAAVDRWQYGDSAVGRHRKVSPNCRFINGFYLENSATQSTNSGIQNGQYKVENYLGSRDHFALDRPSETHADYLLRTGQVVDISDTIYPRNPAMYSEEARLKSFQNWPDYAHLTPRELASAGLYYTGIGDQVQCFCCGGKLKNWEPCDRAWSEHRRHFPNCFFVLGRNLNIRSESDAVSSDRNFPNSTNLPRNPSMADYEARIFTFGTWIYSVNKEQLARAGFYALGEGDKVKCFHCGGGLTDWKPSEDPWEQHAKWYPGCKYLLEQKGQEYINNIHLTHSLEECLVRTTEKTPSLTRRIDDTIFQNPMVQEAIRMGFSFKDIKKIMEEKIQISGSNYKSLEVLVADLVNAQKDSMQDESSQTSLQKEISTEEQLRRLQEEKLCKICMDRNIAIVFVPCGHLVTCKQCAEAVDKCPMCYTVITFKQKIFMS
# [11] = system: XIP peptide (Xip251-270) binding; assay: XIP fragment 251-270 binding compounds – biochemical, small-molecule microarray, fluorescence 635/667 nm, 0.1 µg/mL protein, primary screen (AID 1182); details: fluorescent protein binding, 635 nm, higher = more signal, called active from +8 up or from −8 down
# XIP peptide (Xip251-270) = assay: compounds binding XIP fragment 251-270 – biochemical, small-molecule microarray, fluorescence 635/667 nm, 0.5 µg/mL protein, primary screen (AID 1183); details: fluorescence 635 nm, higher = more signal
# [12] = blood-stage malaria parasite viability loss – strain 3D7, DAPI fluorescence, 100 nL, primary screen (AID 1184);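 note: parasites grown inside human red blood cells in medium with human serum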; details: P. falciparum 3D7 growth, 3 d, higher = more signal
# [13] = target: Homeobox protein Hox-A13 (Mus musculus) (UniProt Q62424); assay: disruptors of Hoxa13 oligonucleotide interaction – biochemical, fluorescence polarization, labeled oligonucleotide, primary screen (AID 1185); details: Hoxa13:DNA binding, 15 min, higher = more signal, called active from +8 up or from −8 down
# Sequence of Homeobox protein Hox-A13 (Mus musculus) (Q62424 whole entry, looked up): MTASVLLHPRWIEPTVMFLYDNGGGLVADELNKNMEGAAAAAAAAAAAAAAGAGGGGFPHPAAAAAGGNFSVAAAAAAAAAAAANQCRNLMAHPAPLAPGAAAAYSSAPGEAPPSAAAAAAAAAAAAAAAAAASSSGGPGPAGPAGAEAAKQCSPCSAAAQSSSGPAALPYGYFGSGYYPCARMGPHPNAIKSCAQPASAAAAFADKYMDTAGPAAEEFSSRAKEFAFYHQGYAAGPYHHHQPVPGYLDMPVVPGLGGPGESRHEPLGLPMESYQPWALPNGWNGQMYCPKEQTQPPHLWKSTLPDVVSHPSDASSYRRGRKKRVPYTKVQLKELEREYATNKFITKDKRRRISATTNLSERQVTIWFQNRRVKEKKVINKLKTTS
# [14] = blockers of DNA damage checkpoint Chk1 activation – imaging, HeLa, hydroxyurea, phospho-Chk1 antibody, percent positive cells, primary screen (AID 1186); details: hydroxyurea-induced phospho-Chk1 immunofluorescence imaging, higher = more signal
# [15] = blockers of DNA damage checkpoint Chk1 activation – imaging, HeLa, hydroxyurea, phospho-Chk1 nuclear intensity, primary screen (AID 1187); details: hydroxyurea-induced phospho-Chk1 immunofluorescence imaging, higher = more signal
Compound,z-score [1],z-score [2],z-score [3],composite z-score [4],z-score [5],z-score [6],z-score [7],z-score [8],z-score [9],composite z-score [10],composite z-score [11],composite z-score (XIP peptide (Xip251-270)),z-score [12],z-score [13],z-score [14],z-score [15]
CCOC(=O)C[C@H]1[C@H](OC(=O)c2ccccc2-c2ccccc2)[C@@H](NC(=O)Cc2ccc(OC)cc2)c2cc(OCCCO)ccc2N1C(=O)Cc1ccc(OC)cc1,1.5 and 0.156,0.324 (inactive) and 0.67 (inactive),0.783 (inactive) and 0.0875 (inactive),1.08 (inactive) and 0.343 (inactive),0.531 (inactive),0.6 (inactive) and 0.0342 (inactive),1.56 (inactive) and -0.539 (inactive),0.949 (inactive) and -0.39 (inactive),0.844 and 0.125,0.202 and -0.188,0.645 (inactive) and -0.44 (inactive),0.0988 and -0.0465,-1.83 and -1.26,-0.622 (inactive) and -3.3 (inactive),-0.901 (inactive) and 0.898 (inactive),-0.496 (inactive) and 0.836 (inactive)
C=CCN(CCCCC)C(=O)C(c1cccs1)N(CCOCCO)C(=O)/C=C\C(=O)O (centres undefined),-0.925 and -0.111,-0.397 (inactive) and -0.258 (inactive),-0.223 (inactive) and 0.149 (inactive),-1.15 (inactive) and -1.27 (inactive),0.0126 (inactive) and -0.401 (inactive),-1.37 (inactive) and -1.48 (inactive),-0.388 (inactive) and 0.106 (inactive),0.526 (inactive) and 0.855 (inactive),0.096 and -0.165,0.548 and -0.0273,-0.44 (inactive) and -0.841 (inactive),-0.265 and -0.343,-0.102 and -0.0618,-0.478 (inactive) and -0.603 (inactive),-0.0506 (inactive) and -0.514 (inactive),0.425 (inactive) and 0.965 (inactive)
C=CCN(CCCC)C(=O)C1N(CCOCCO)C(=O)C2C(C(=O)O)C3C=CC21O3 (centres undefined),-0.171 and -0.143,0.492 (inactive) and 1.27 (inactive),-0.451 (inactive) and -0.748 (inactive),0.457 (inactive) and 0.856 (inactive),0.413 (inactive) and 0.261 (inactive),-0.119 (inactive) and 0.178 (inactive),0.127 (inactive) and -0.229 (inactive),-0.11 (inactive) and -0.406 (inactive),-0.472 and -0.68,0.0258 and -0.304,0.175 (inactive) and 0.306 (inactive),1.07 and -0.932,0.172 and 0.134,-1.14 (inactive) and -0.529 (inactive),-0.24 (inactive) and 0.924 (inactive),-0.299 (inactive) and 0.869 (inactive)
C[N+](C)(C)CCCCNC(=O)[C@H]1C[C@H]2C(=O)N[C@@H](CCCC[N+](C)(C)C)C(=O)N2[C@H]1c1ccc(O)cc1,-0.168 and 0.0318,0.889 (inactive) and 0.811 (inactive),-0.531 (inactive) and -0.416 (inactive),-29.8 (active) and -29.4 (active),0.227 (inactive) and 2.5 (inactive),0.659 (inactive) and 0.409 (inactive),0.0769 (inactive) and -0.869 (inactive),0.0835 (inactive) and -1.41 (inactive),-0.891 and -1.06,0.104 and 0.0015,1.52 (inactive) and 1.25 (inactive),0.761 and 0.892,0.952 and -1.12,-0.497 (inactive) and 1.22 (inactive),0.487 (inactive) and -0.868 (inactive),0.605 (inactive) and -0.687 (inactive)
